Results as given in ChEMBL document CHEMBL3988442, “University of Dundee, Small-Polar-MMV Screening Library” (2021).
The campaign covered roughly 38,000 compounds. About 1,200 (3.2%) showed an effect of 50% or more. The median lay at about -58%. What follows is part of a selection rich in strong results, with near analogues and random picks from the rest.

The molecules below were run on Plasmodium falciparum (assay: Calibr Malaria Delayed Death Assay SOP). Conditions: concentration 4.99e-06 (unit not given; other assays of the set use mol/L).
Assay type: functional, organism-based
Set-up: scale not given: in the data most compounds retested in dose-response had high values

Row | SMILES | Percent Effect
1 | COc1cccc(CNC2CCCOc3cc(C)ccc32)n1 (configuration not stated) | 67.49%
2 | O=C(c1cc(F)cc(Cl)c1)N1C[C@@H]2CC[C@H](C1)N(Cc1ccccc1)C2 | -134.7%
3 | CCNC(=O)[C@@H]1C[C@H](N)CN1c1cc(CC)nc(N(C)C)n1 | -75.2%
4 | CCCn1ncc(CN2C[C@@H]3CCCN3C[C@H]2Cc2ccccc2)c1C | 55.8%
5 | COc1cccc(CN2CCCCC2CN2CCOCC2)c1F (configuration not stated) | 2.016%
6 | CC(C)CN(C(=O)Nc1cccnc1)C1CC1 | -3.552%
7 | CN(C)c1ncccc1CNS(=O)(=O)c1cc(F)ccc1F | -126.3%
8 | Cc1cc(C)c2cc(CNCc3ccc(C)o3)c3nn(C)c(=O)n3c2c1 | 62.16%
9 | O=C(C1CC(c2ccccc2)=NO1)N1CCc2ccccc21 (configuration not stated) | -20.98%
10 | O=C(NC1CCc2cc(Cl)ccc21)C1CCN(C(=O)C2CC2)CC1 (configuration not stated) | -26.17%
11 | CN1C(=O)CC(c2cnn(C)c2)C12CCN(C(=O)c1ccco1)CC2 (configuration not stated) | -26.83%
12 | Cc1cccc(N2CCOCC3(C2)CN(c2cncnc2)C(=O)CO3)n1 (configuration not stated) | -72.37%
13 | Cc1occc1C(=O)NCC1OCCc2cn(C)nc21.O=C(O)C(F)(F)F (configuration not stated) | -17.21%
14 | COc1ccc(CN2C[C@@H]3OCCN(CCN(C)C)[C@@H]3C2)cc1.O=C(O)C(F)(F)F.O=C(O)C(F)(F)F.O=C(O)C(F)(F)F | 65.18%
15 | O=C(CO)N1CCC2(CC1)CC(=O)N(Cc1cc(F)cc(F)c1)C2 | -76.75%
16 | Clc1cccc(N2CCC(NCc3ncc[nH]3)C2)c1 (configuration not stated) | 65.12%
17 | COCCOCC(=O)NC1CCN(c2ccccn2)CC1 | -21.4%
18 | O=c1[nH]c2cc3c(cc2cc1CN1CCCC1c1ccccn1)CCC3 (configuration not stated) | -51.8%
19 | COc1ccc(CC(C)(O)CNC(=O)Cc2cccs2)cc1 (configuration not stated) | -86.25%
20 | CC(C)(N)C(=O)N1CCCC1c1cncc(Oc2ccccc2)n1 (configuration not stated) | 77.57%
21 | Cc1cc(CN(C)C2CCCN(c3cccnn3)C2)no1 (configuration not stated) | -12.48%
22 | CCc1cnc(N)nc1NCCn1cc(Cl)cn1 | 54.15%
23 | CC(C)OCCC(=O)NCC(c1c(F)cccc1F)N(C)C (configuration not stated) | -18.53%

Row | SMILES | Percent Effect
24 | CCn1ccc(NS(=O)(=O)c2cccc(COC)c2)n1 | -78.42%
25 | CCOCC1CC2(CCN(C(=O)c3ccc4ccccc4n3)CC2)CO1.O=C(O)C(F)(F)F (configuration not stated) | 2.806%
26 | COc1ccc2c(c1)[C@@H](CCNC(C)=O)CC(C)(C)O2 | -172.5%
27 | O=C(CCCn1cncn1)NC1CCc2nccn2C1 (configuration not stated) | -11.39%
28 | CCN(c1ccsc1C(=O)N1CCSCC1)S(=O)(=O)c1ccc(Cl)cc1 | -33.89%
29 | CC(C)NC(=O)N1CCCC2(CC(C(=O)Nc3ccccc3)=NO2)C1 (configuration not stated) | -67.17%
30 | CCS(=O)(=O)NC1CCCN(c2cc(C)ccc2F)C1=O (configuration not stated) | 0.205%
31 | O=C1CN(C(=O)c2ccc(Cl)cc2)CC(O)CN1Cc1cccs1 (configuration not stated) | -105.2%
32 | CC(C)n1ccnc1C1CCCN(Cc2ccc(F)c(F)c2)C1 (configuration not stated) | 8.859%
33 | CCN1CCCC(CNC(=O)CCc2ccc(OC)c(F)c2)C1 (configuration not stated) | -76.38%
34 | CCN1CCN(CC(O)c2cc(Cl)ccc2Cl)CC1 (configuration not stated) | 76.72%
35 | Cc1n[nH]cc1CNC1(c2ccc(Br)cc2)CC1 | 18.93%
36 | Cc1cc(C(=O)N(C)CCCn2cccn2)nc(N)n1 | -80.13%
37 | Cc1cnn(CC2CCCN2C(=O)c2n[nH]c3ccccc23)c1 (configuration not stated) | -56.22%
38 | Cc1cc2[nH]c(CN3CCCCC3c3cccc(F)c3)cc(=O)n2n1 (configuration not stated) | -66.54%
39 | N#Cc1cccc(CS(=O)(=O)NCC(O)Cc2ccccc2)c1 (configuration not stated) | -10.83%
40 | COC(C)Cc1nc(-c2cnn3c(C)cc(C)nc23)no1 (configuration not stated) | -0.05951%
41 | COCC(=O)N1CCC2(CCCN(Cc3cc(OC)ccc3F)C2)C1 (configuration not stated) | -77.74%
42 | CCS(=O)(=O)N1CCc2cc(C(=O)N(C)C)c(NCC3CC3)nc2CC1 | -99.83%
43 | CN(Cc1ccco1)C[C@H]1OC[C@@H]2CCN(Cc3cccnc3)C[C@@H]21.O=C(O)C(F)(F)F.O=C(O)C(F)(F)F.O=C(O)C(F)(F)F | -41.37%
44 | COCCCNc1nc(CNC(C)=O)cc(-c2ccco2)n1 | -87.48%
45 | CCCN1CCCn2nc(CNS(=O)(=O)c3ccc(F)cc3)cc2C1 | -65.3%
46 | NC(=O)Cn1cnc2nc3n(c2c1=O)CCC3 | -106.4%

Row | SMILES | Percent Effect
47 | O=C1CC(c2ccccc2F)c2c(n(C3CCCC3)[nH]c2=O)N1 (configuration not stated) | -93.23%
48 | Cc1ccc(C)c(S(=O)(=O)NCCOc2ccc3nnc(C)n3n2)c1 | -6.832%
49 | CN1CCN(c2ccc(Br)cc2NC(=O)c2ccco2)CC1 | 52.34%
50 | CCCc1nc(CN(CC)Cc2ccoc2)no1 | -101%
51 | CCn1cc(-c2n[nH]c(=O)n2-c2ccc3c(c2)OCO3)c(C)n1 | -101.4%
52 | O=C(O)C(F)(F)F.O=C(O)C(F)(F)F.c1ccc(CN2CCC3(CC2)CN(c2ccccn2)CCO3)nc1 | -71.36%
53 | CCN1CCN(Cc2c(C3CCCC3)[nH]c3ncccc23)CC1 | -34.79%
54 | COc1cccc(C(=O)N2CCCC2c2ncc3c(n2)CCN(C)C3)c1 (configuration not stated) | -46.26%
55 | Cc1ccoc1C(=O)N1CCO[C@H]2[C@H](OCc3ccncc3)CC[C@@H]21 | -118.2%
56 | CC(=O)Nc1nc(C2CCN(C(=O)c3ccncc3)CC2)cs1 | 10.73%
57 | CC(C)Cc1nc(OCC(=O)O)c(C#N)c2c1CCCC2 | -37.32%
58 | CC(C)c1cc(NC(=O)CN2CCC(N3CCCCC3)CC2)on1 | -41.68%
59 | c1ccc2c3c([nH]c2c1)CN(Cc1cc2n(n1)CCNC2)CC3 | 44.64%
60 | FC1(F)CCN(Cc2cccnc2)CC12CCN(c1cnccn1)C2.O=C(O)C(F)(F)F.O=C(O)C(F)(F)F.O=C(O)C(F)(F)F (configuration not stated) | -45.54%
61 | CS(=O)(=O)N1CCC2(CC1)CC(NCc1ccccn1)c1ccccc12 (configuration not stated) | 1.106%
62 | O=C(NCCn1ccnc1)c1ccn(-c2ccc(F)cc2)n1 | -157.5%
63 | CC(C)(C(=O)NCC(N)=O)c1ccccc1F | -66.81%
64 | c1ccc(Cc2noc(CN3CCCCC3Cn3cccn3)n2)cc1 (configuration not stated) | -99.91%
65 | CN(C)CC1(O)CCN(S(=O)(=O)c2cccc(F)c2)C1 (configuration not stated) | 65.12%
66 | O=C(C1CCCO1)N1CCC2(CC1)COCCN(Cc1cccnc1)C2.O=C(O)C(F)(F)F.O=C(O)C(F)(F)F (configuration not stated) | -101.1%
67 | O=C(CNC(=O)C1(c2ccc(F)cc2F)CCC1)Nc1ccccn1 | -17.94%
68 | Cc1cc(C(C)(O)CNC(=O)CCOCC(C)C)c(C)o1 (configuration not stated) | -34.27%
69 | CCC(=O)N1CCC[C@]2(C(=O)N(C)C)CN(c3ccccn3)C[C@@H]2C1.O=C(O)C(F)(F)F | -7.405%

Row | SMILES | Percent Effect
70 | O=C(NCCCn1ccccc1=O)c1cnc(-c2ccsc2)s1 | -39.04%
71 | Fc1cccc(CN2CCN(Cc3cscn3)CC2)c1 | -54.95%
72 | CN(Cc1ccco1)C[C@H]1OC[C@@H]2CCN(Cc3ccccn3)C[C@@H]21.O=C(O)C(F)(F)F.O=C(O)C(F)(F)F.O=C(O)C(F)(F)F | 70.31%
73 | CCc1nc(CC(=O)N2CCCC2c2c(C)nn(C)c2OC)cs1 (configuration not stated) | -39.25%
74 | CC(O)CN1CCC(CNCc2cccc(OC(C)C)c2)CC1 (configuration not stated) | 61.47%
75 | CC(C#N)CSc1ccccc1NCC(=O)Nc1ccccc1 (configuration not stated) | -74.13%
76 | COc1ccc(-n2cc(CNC(=O)c3cscn3)nn2)cc1 | -125.4%
77 | Cc1cc(C)cc(N2CCN(C(=O)C3CN(C)C(=O)N3)CC2=O)c1 (configuration not stated) | -59%
78 | CN(C)CC1(O)CCCN(c2noc(-c3ccccc3)n2)CC1 (configuration not stated) | -4.701%
79 | CCc1ccc(CNC(=O)Cn2ccc3sccc3c2=O)cc1 | -94.67%
80 | Cc1cnc2c(S(=O)(=O)NCC3CC3)cccc2c1 | -114.6%
81 | N#Cc1ccc(F)c(CNC(=O)NC(CO)c2ccccc2)c1 (configuration not stated) | -103.2%
82 | Cc1ccsc1C(Cc1ccccc1)NC(=O)CSCC(N)=O (configuration not stated) | -15.45%
83 | Cc1cc(F)cc2c(N3CCC(S(N)(=O)=O)CC3)c(C#N)cnc12 | -75.95%
84 | O=S(=O)(Cc1ccccc1Cl)NCCCN1CCCC1 | 78.29%
85 | NC(=O)NC(=O)CCN1CCCC1c1cccc2c1OCCO2 (configuration not stated) | 22.71%
86 | N#Cc1cc(C#N)c(SCCC(=O)Nc2ccc(F)cc2)nc1N | 10.11%
87 | CO[C@H]1CNC[C@@H]1NC(=O)c1cc(C)nc2c(C)cc(C)cc12 | 73.93%
88 | COc1ccc(-c2csc3c2c(N)nc(=O)n3CCN(C)C)cc1 | -27.97%
89 | CCC[C@H]1CN(S(=O)(=O)c2cc(C)ccc2F)C[C@@H]1N | 52.25%
90 | CC(C)(C)OC(=O)N1CCN(S(=O)(=O)CCCC#N)C2(CCCCC2)C1 | -7.011%
91 | O=S(=O)(CCNCc1cccc2c1OCCO2)N1CCOCC1 | 10.69%
92 | CS(=O)(=O)CCCNC1(c2ccc(Br)cc2)CCC1 | 77.64%
